The panel holds about 83,000 compounds, 20% with a hit somewhere; the sample as a whole holds those more often.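 Percent growth is the endpoint: 0 to 100 indicates growth inhibition (40 means 60% inhibition), 0 means no net growth, and negative values indicate cell death.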 Values without a mark were called inactive. The source made the active and inactive calls. The calls were made as follows: active = growth percent below 10; inactive = the rest.
Test system: HL-60(TB) leukemia
Experiment: NCI-60 one-dose screen, 48 h (100 = growth as untreated, 0 = no growth, -100 = all killed)
Conditions: 10 µM unless noted

Row | SMILES | growth
1 | O=C(Nc1cccc(F)c1)Nc1cccc(Cl)c1 | -10.6% (active)
2 | CCCCCCCCCCNC(=O)CCl | 95.8%
3 | S=C(NCc1ccccc1)N1CCC(CCCC2CCN(C(=S)NCc3ccccc3)CC2)CC1 | 89.7%
4 | CC(C)[C@@]12C[C@@H](OC(=O)COC(=O)c3ccccc3)[C@@](C)(O1)[C@@H]1CC[C@@H](C)[C@H]1[C@@H]2OC(=O)/C=C/c1ccccc1 | 94.5%
5 | CCOC(=O)CO | 83.5%
6 | CSc1nnc(-c2cc3c([nH]c4ccccc43)c(-c3cccc(O)c3)n2)n1-c1ccc(C)cc1 | -16.1% (active)

Reference: PubChem BioAssay (NCI)
